Results: article PMC7862700, “An all-to-all approach to the identification of sequence-specific readers for epigenetic DNA modifications on cytosine”

Assays:
Assay in all cases: DAPPL (digital affinity profiling via proximity ligation, sequencing); 10 mM Tris-HCl pH 7.5, 50 mM NaCl, 1 mM DTT, 4% glycerol, room temperature, 30 min; GST-TFs on glutathione beads, 16-mer random dsDNA library, 0.1% formaldehyde crosslink after washing; high values mean tight binding
Conditions in all cases: protein: recombinant; tags: N-terminal GST; dsDNA, one strand shown
[1] = target: T1, ERF (Homo sapiens, UniProt P50548 1-548)
T1 sequence: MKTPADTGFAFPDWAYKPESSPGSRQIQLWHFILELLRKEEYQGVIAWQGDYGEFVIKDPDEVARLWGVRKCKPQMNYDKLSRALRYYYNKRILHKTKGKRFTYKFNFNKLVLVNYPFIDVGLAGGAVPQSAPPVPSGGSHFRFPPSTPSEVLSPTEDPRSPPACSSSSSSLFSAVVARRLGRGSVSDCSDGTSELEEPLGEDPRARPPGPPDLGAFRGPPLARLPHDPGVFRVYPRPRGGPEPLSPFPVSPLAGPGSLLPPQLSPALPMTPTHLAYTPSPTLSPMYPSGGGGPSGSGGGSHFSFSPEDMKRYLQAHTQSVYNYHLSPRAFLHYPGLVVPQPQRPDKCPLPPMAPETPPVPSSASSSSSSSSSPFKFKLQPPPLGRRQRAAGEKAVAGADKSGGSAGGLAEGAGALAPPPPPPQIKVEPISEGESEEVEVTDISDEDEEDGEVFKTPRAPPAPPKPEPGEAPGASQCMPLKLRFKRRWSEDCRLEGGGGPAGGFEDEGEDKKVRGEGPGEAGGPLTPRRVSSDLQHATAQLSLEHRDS
In short: (§1)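 Binding signal is given per hexamer as its read frequency for a factor divided by its frequency in the tag-only sample. GST-fused human transcription factors were expressed in yeast, captured on glutathione beads, barcoded with DNA and pooled with that sample, then incubated with 200 nmole of a 16-mer random double-stranded DNA library in Tris/NaCl/DTT/glycerol buffer for 30 min at room temperature. The pools were then washed, crosslinked, proximity-ligated, amplified by PCR and sequenced on an Illumina NextSeq500.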

[2] = target: T2, ETV3L (Homo sapiens, UniProt Q6ZN32 1-361)
T2 sequence: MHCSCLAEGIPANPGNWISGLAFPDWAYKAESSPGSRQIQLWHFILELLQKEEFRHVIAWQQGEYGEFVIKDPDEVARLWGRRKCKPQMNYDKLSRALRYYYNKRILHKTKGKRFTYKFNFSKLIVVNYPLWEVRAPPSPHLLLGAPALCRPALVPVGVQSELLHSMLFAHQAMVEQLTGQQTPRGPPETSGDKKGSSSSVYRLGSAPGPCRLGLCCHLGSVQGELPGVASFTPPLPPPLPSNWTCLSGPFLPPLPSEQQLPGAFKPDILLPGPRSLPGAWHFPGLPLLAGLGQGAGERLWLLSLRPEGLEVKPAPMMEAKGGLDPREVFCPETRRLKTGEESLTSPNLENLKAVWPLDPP
In short: as §1

[3] = target: T3, ETS2 (Homo sapiens, UniProt P15036 1-469)
T3 sequence: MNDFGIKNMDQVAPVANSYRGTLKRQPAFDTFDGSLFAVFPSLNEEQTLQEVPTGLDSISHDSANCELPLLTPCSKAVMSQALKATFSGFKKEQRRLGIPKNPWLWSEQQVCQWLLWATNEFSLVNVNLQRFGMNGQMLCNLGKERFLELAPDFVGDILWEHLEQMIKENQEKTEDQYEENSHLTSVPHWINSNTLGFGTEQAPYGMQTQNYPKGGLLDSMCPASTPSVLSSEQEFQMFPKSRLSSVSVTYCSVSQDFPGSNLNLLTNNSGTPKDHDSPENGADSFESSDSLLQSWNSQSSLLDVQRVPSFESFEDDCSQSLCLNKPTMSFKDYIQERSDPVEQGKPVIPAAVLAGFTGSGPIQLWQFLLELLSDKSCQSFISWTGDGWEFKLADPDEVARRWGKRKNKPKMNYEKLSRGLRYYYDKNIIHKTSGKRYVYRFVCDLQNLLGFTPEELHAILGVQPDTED
In short: as §1

[4] = target: T4, SPDEF (Homo sapiens, UniProt O95238 1-335)
T4 sequence: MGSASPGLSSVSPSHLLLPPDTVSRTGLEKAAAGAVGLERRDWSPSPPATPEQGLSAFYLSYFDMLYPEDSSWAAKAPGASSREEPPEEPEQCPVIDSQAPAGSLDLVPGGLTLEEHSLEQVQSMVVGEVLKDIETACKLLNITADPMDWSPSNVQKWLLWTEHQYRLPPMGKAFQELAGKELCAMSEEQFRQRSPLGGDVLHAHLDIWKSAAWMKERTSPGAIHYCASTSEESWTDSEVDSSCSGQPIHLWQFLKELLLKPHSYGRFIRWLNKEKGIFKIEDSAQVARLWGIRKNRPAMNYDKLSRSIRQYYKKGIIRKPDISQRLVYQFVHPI
In short: as §1

[5] = target: T5, ETV7 (Homo sapiens, UniProt Q9Y603 1-341)
T5 sequence: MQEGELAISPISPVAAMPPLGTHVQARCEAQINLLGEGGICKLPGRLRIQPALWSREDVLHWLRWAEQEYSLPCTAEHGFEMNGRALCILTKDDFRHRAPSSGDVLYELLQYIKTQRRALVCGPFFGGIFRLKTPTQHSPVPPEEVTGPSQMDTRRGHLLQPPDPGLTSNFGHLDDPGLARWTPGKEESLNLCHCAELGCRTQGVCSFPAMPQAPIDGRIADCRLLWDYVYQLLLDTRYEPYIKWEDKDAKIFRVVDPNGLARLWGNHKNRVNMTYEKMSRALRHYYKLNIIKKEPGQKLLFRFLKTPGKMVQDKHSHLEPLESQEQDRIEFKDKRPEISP
In short: as §1

[6] = target: T6, ELF5 (Homo sapiens, UniProt Q9UKW6-2 1-255)
T6 sequence: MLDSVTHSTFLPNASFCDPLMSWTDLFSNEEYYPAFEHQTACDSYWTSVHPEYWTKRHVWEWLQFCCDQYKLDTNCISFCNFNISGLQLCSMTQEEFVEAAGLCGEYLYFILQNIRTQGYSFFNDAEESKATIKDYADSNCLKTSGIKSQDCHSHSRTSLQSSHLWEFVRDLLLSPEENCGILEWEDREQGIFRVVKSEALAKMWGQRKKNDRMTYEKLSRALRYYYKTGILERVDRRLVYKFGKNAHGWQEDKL
In short: as §1

[7] = target: T7, ETV3 (Homo sapiens, UniProt P41162-2 1-143)
T7 sequence: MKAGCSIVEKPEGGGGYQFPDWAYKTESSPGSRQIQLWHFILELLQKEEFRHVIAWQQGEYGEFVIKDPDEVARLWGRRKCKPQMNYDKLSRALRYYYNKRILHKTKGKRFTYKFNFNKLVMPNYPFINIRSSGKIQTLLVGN
In short: as §1

[8] = target: ETV6 (Homo sapiens, UniProt P41212 1-452)
Sequence of ETV6 (P41212 whole entry): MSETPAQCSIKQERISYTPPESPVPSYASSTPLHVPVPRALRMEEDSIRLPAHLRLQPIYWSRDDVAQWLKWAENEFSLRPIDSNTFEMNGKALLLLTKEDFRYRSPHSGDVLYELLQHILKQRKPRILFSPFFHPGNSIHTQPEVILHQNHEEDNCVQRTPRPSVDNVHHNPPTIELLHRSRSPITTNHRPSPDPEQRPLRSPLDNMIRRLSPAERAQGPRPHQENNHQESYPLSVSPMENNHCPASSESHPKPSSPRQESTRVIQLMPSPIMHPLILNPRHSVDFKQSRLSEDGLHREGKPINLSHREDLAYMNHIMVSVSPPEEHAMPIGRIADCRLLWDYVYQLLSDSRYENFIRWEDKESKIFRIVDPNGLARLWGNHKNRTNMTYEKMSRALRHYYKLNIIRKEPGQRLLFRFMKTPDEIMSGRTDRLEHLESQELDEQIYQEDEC
In short: as §1

Row | Sequence | binding signal [1] | binding signal [2] | binding signal [3] | binding signal [4] | binding signal [5] | binding signal [6] | binding signal [7] | binding signal [8]
1 | CCGCTC | 1.66 fold enrichment (6-mer frequency, TF over GST control) | 1.74 fold enrichment (6-mer frequency, TF over GST control) | 1.54 fold enrichment (6-mer frequency, TF over GST control) | 1.44 fold enrichment (6-mer frequency, TF over GST control) | 1.42 fold enrichment (6-mer frequency, TF over GST control) | 1.53 fold enrichment (6-mer frequency, TF over GST control) | 1.46 fold enrichment (6-mer frequency, TF over GST control) | 1.32 fold enrichment (6-mer frequency, TF over GST control)
2 | TCATTT | 1.37 fold enrichment (6-mer frequency, TF over GST control) | 1.47 fold enrichment (6-mer frequency, TF over GST control) | 1.41 fold enrichment (6-mer frequency, TF over GST control) | 1.22 fold enrichment (6-mer frequency, TF over GST control) | 1.37 fold enrichment (6-mer frequency, TF over GST control) | 1.32 fold enrichment (6-mer frequency, TF over GST control) | 1.3 fold enrichment (6-mer frequency, TF over GST control) | 1.35 fold enrichment (6-mer frequency, TF over GST control)
3 | GATTTT | 1.16 fold enrichment (6-mer frequency, TF over GST control) | 1.24 fold enrichment (6-mer frequency, TF over GST control) | 1.17 fold enrichment (6-mer frequency, TF over GST control) | 1.14 fold enrichment (6-mer frequency, TF over GST control) | 1.13 fold enrichment (6-mer frequency, TF over GST control) | 1.13 fold enrichment (6-mer frequency, TF over GST control) | 1.08 fold enrichment (6-mer frequency, TF over GST control) | 1.11 fold enrichment (6-mer frequency, TF over GST control)
4 | TCAATA | 1.24 fold enrichment (6-mer frequency, TF over GST control) | 1.24 fold enrichment (6-mer frequency, TF over GST control) | 1.15 fold enrichment (6-mer frequency, TF over GST control) | 1.17 fold enrichment (6-mer frequency, TF over GST control) | 1.26 fold enrichment (6-mer frequency, TF over GST control) | 1.08 fold enrichment (6-mer frequency, TF over GST control) | 1.23 fold enrichment (6-mer frequency, TF over GST control) | 1.14 fold enrichment (6-mer frequency, TF over GST control)
5 | CTACCG | 1.62 fold enrichment (6-mer frequency, TF over GST control) | 1.69 fold enrichment (6-mer frequency, TF over GST control) | 1.63 fold enrichment (6-mer frequency, TF over GST control) | 1.63 fold enrichment (6-mer frequency, TF over GST control) | 1.54 fold enrichment (6-mer frequency, TF over GST control) | 1.64 fold enrichment (6-mer frequency, TF over GST control) | 1.58 fold enrichment (6-mer frequency, TF over GST control) | 1.53 fold enrichment (6-mer frequency, TF over GST control)
6 | TTAAAA | 1.3 fold enrichment (6-mer frequency, TF over GST control) | 1.27 fold enrichment (6-mer frequency, TF over GST control) | 1.17 fold enrichment (6-mer frequency, TF over GST control) | 1.15 fold enrichment (6-mer frequency, TF over GST control) | 1.26 fold enrichment (6-mer frequency, TF over GST control) | 1.11 fold enrichment (6-mer frequency, TF over GST control) | 1.17 fold enrichment (6-mer frequency, TF over GST control) | 1.19 fold enrichment (6-mer frequency, TF over GST control)
7 | GATTAC | 1.13 fold enrichment (6-mer frequency, TF over GST control) | 1.07 fold enrichment (6-mer frequency, TF over GST control) | 1.1 fold enrichment (6-mer frequency, TF over GST control) | 1.13 fold enrichment (6-mer frequency, TF over GST control) | 1.08 fold enrichment (6-mer frequency, TF over GST control) | 1.11 fold enrichment (6-mer frequency, TF over GST control) | 1.07 fold enrichment (6-mer frequency, TF over GST control) | 1.13 fold enrichment (6-mer frequency, TF over GST control)
